# The campaign covered roughly 200,000 compounds. About 780 (0.39%) were called active. Only a selection was taken, and actives are over-represented in it overall. Unmarked numbers belong to inactive results. Rule as the data show it: active = TR-FRET ratio above about 2000; inactive = the rest.
# Assay: detection-format interference in TR-FRET ratio – biochemical, artefact control for PPARgamma SRC-2 agonist project, primary screen (AID 1049)
# Details: TR-FRET artefact counter-screen; at 8 µM; hits give high values
row,Compound,TR-FRET ratio
1,CSC1=NP(=S)(SC)N(C)c2nc3n(c21)CCC3 (stereo not given),3350 (active)
2,CCCn1c(C(=O)c2ccccc2OC)nc2ccccc21,1400
3,COc1cc(-n2c(=S)[nH]c3ccc(C)cc3c2=O)c(Cl)cc1Cl,2140 (active)
4,O=c1[nH]c(=O)n(-c2ccccc2)c(O)c1C=NC12CN3CN(CN(C3)C1)C2,1500
5,O=c1c2ccccc2nc(-c2ccccc2)n1-c1ccccn1,1550
6,CN(C)c1nc(N(C)C)nc(N(C#N)CCCl)n1,1800
7,O=C(COC(=O)Cc1ccccc1)Nc1ccc(F)cc1,1600
8,Cc1cccc(-n2c(O)c(C=NC34CN5CN(CN(C5)C3)C4)c(=O)[nH]c2=O)c1,1640
9,Cc1ccc(C)c(NC2=NCCCS2)c1,1500
10,OC1/C(=C/c2ccc(C(F)(F)F)cc2)N2CCC1CC2 (stereo not given),1710
